We go through 4 molecules from ChEMBL document CHEMBL1157539, “Thousands of chemical starting points for antimalarial lead identification” (Nature, 2010).

SMILES strings stand for the structures.

This assay concerns HepG2. Nature of the assay: GSK_TCMDC: Percent inhibition of human HepG2 cell line. Test compounds present at 10uM. The class given is functional.
Usually Inhibition stands for the drop in the measured response relative to a control, in per cent. Take `O=C(O)C(F)(F)F.OC1CCCN(Cc2cccc(-c3ccc(-c4nc5cc(C(F)(F)F)ccc5[nH]4)cc3)c2)C1` (centres undefined): the Inhibition amounted to 27%.

Regarding `Cc1cc(NC2CCCC2)nc(Nc2ccc(F)cc2)n1`, the Inhibition amounted to 22%. To `CCCCOc1c(CNCCCCCCNCc2ccc3ccccc3c2OCCCC)ccc2ccccc12.CS(=O)(=O)O` belongs 99%. `CCn1c(-c2nonc2N)nc2cnc(Oc3cccc(NC(=O)c4ccc(OCCN(C(C)C)C(C)C)cc4)c3)cc21` came in with an Inhibition of 63%.
